# In PubChem BioAssay (Tox21):
# Where “and” joins values, the source holds several entries; their conditions need not be identical. Equal values may be shown once. Records with an inconclusive call do not appear. Entries that show only a call come without a potency. A structure can be active in one record and inactive in another. Calls of active or inactive are those of the source. Unless noted, calls come from the whole dose curve.
# Assays:
# [1] = Nuclear factor erythroid 2-related factor 2/antioxidant responsive element (Nrf2/ARE) small molecule agonists: qHTS cell viability counter screen in human keratinocytes (AID 1919968; active = well fitted curve in the direction sought with a large enough effect in the repeat runs; an effect the other way counts as inactive or inconclusive; note: nearly all actives have a fitted effect of over 55% in size; note: potency is the fitted concentration of half-maximal effect)
# In short: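 After a 5 h attachment period, ARE-reporter keratinocytes were dosed with compounds in DMSO and then cultured 23 h at 37 C. Cell viability came from CellTiter-Fluor signal read after a further 1 h.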
# [2] = Nuclear factor erythroid 2-related factor 2/antioxidant responsive element (Nrf2/ARE) small molecule agonists: luciferase reporter gene qHTS assay in human keratinocytes (AID 1919969); note: nearly all actives have a fitted effect of over 35% in size; note: potency is the fitted concentration of half-maximal effect
# [3] = target: Gonadotropin-releasing hormone receptor (Homo sapiens) (UniProt P30968); experiment: Human gonadotropin-releasing hormone receptor (GnRHR) small molecule agonists, calcium flux assay in GnRHR-HEK293 cells (AID 1920063); note: nearly all actives have a fitted effect of over 35% in size
# Chain of Gonadotropin-releasing hormone receptor (Homo sapiens) (P30968 whole entry, looked up): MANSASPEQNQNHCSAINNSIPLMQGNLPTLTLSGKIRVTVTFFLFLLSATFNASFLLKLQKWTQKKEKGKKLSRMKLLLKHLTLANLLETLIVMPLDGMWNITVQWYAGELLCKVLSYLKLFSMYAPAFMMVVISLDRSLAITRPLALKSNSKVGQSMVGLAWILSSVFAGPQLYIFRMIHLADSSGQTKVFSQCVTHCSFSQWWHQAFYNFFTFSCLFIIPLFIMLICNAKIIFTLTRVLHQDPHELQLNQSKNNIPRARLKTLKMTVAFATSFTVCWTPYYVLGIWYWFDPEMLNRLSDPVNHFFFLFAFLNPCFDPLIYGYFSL
# In short: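 We seeded human GnRHR-expressing HEK293 cells for 18 hours, loaded them with calcium dye for an hour at 37 C, added test compounds, and recorded fluorescence intensity kinetically for three minutes.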
# [4] = target: KiSS-1 receptor (Homo sapiens) (UniProt Q969F8); experiment: Human kisspeptin (KISS1R) small molecule agonists, calcium flux assay in KISS1R-HEK293 cells (AID 1920064; active = well fitted curve in the direction sought with a large enough effect in the repeat runs; an effect the other way counts as inactive or inconclusive)
# Chain of KiSS-1 receptor (Homo sapiens) (Q969F8 whole entry, looked up): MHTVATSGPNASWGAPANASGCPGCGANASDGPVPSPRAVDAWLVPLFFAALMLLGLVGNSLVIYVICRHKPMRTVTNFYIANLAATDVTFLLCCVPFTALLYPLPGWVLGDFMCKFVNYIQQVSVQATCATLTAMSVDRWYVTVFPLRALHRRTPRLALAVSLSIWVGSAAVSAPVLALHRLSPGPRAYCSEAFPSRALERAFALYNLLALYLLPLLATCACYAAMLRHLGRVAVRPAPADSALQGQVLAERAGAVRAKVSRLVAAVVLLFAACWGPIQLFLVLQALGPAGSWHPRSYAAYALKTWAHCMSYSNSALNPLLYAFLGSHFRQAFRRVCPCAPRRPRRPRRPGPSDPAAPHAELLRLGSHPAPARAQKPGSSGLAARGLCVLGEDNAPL
# In short: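 Kinetic calcium assay, 1 s sampling over 3 min at Ex/Em 480/540, in HEK293 cells engineered with human KISS1R; compounds delivered in DMSO after 1 h dye loading.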
# [5] = G protein-coupled receptor (GPCR) small molecule agonists, calcium flux assay: HEK293 wild type cell line counter screen (AID 1920065)
# In short: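 Calcium-sensitive dye, loaded 1 h at 37 C into cells cultured 18 h, reports compound-evoked calcium release as fluorescence (Ex/Em 480/540), measured over 3 min. Agonist mode; 15-point titrations, triplicate.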
# [6] = p53 small molecule agonists, cell-based qHTS assay with rat liver microsomes (AID 1963578)
# In short: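 Rat liver microsome activation: microsomes 0.5 mg/mL, NADPH 0.5 mg/mL final; p53RE-bla cells, 16 h 37 C; LiveBLAzer readout, 2 h RT dark.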
# [7] = p53 small molecule agonists, cell-based qHTS assay with rat liver microsomes: qHTS cell viability counter screen (AID 1963580); note: nearly all actives have a fitted effect of over 45% in size; note: potency is the fitted concentration of half-maximal effect
# In short: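 p53RE-bla HCT-116 cells (4,000/well) rested 5 h at 37 C, then given Tox21 compounds in DMSO with rat liver microsomes (0.5 mg/mL final) plus NADPH (0.5 mg/mL final) for 16 h at 37 C. Viability read by CellTiter-Glo luminescence after 30 min at room temperature.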
# [8] = p53 small molecule agonists, cell-based qHTS assay: qHTS cell viability counter screen (AID 1963581); note: nearly all actives have a fitted effect of over 45% in size; note: potency is the fitted concentration of half-maximal effect
# In short: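 Following 5 h attachment, HCT-116 p53RE-bla cells took up compound for 16 h at 37 C; the reporter was read with B/G FRET substrate (2 h RT), and viability then via CellTiter-Glo ATP luminescence.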
# [9] = p53 small molecule agonists, cell-based qHTS assay (AID 1963582; active = well fitted activation curve with a large enough effect in the signal ratio in the repeat runs, not every such curve was filed as active; the % refers to the signal ratio)
# In short: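 In this cell-based concentration-response screen, a p53 response element drives beta-lactamase; cells received DMSO-borne compounds after 5 h culture and were incubated a further 16 h before FRET substrate development.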
# [10] = target: 5-hydroxytryptamine receptor 2A (Homo sapiens) (UniProt P28223); experiment: 5-hydroxytryptamine receptor 2A (HTR2A) small molecule antagonists, cell-based qHTS assay (AID 1963586); note: nearly all actives have a fitted effect of over 45% in size; note: potency is the fitted concentration of half-maximal effect
# Chain of 5-hydroxytryptamine receptor 2A (Homo sapiens) (P28223 whole entry, looked up): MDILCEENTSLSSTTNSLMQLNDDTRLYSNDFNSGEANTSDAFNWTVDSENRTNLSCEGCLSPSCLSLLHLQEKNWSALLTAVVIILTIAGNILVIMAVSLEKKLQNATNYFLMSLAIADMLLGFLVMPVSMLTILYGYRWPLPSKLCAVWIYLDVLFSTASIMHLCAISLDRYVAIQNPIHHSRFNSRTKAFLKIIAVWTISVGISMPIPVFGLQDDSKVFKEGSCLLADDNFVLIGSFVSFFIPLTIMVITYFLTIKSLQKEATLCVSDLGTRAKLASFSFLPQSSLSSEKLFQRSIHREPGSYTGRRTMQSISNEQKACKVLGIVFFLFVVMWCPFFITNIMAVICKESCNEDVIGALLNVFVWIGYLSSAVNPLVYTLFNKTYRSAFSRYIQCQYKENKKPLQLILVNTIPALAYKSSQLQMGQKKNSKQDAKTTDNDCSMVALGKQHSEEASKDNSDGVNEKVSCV
# In short: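 Antagonist-mode intracellular calcium assay: DOI (4 nM) added after 5 min compound pre-incubation at room temperature to dye-loaded HTR2A-CHO cells. Fluorescence followed for 3 min, sampled every second.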
# [11] = target: 5-hydroxytryptamine receptor 2A (Homo sapiens) (UniProt P28223); experiment: 5-hydroxytryptamine receptor 2A (HTR2A) small molecule agonists, cell-based qHTS assay (AID 1963587); note: nearly all actives have a fitted effect of over 30% in size
# In short: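 HTR2A-CHO cells, plated 18 h at 37 C/5% CO2, dye-loaded 1 h at 37 C; compounds in DMSO added by pin tool (agonist mode). Intracellular calcium flux read as kinetic fluorescence on FDSS over 2 min at 1 s intervals.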
# [12] = target: Muscarinic acetylcholine receptor M1 (Homo sapiens) (UniProt P11229); experiment: Cholinergic receptor muscarinic 1 (CHRM1) small molecule antagonists, cell-based qHTS assay (AID 1963588); note: nearly all actives have a fitted effect of over 40% in size
# Chain of Muscarinic acetylcholine receptor M1 (Homo sapiens) (P11229 whole entry, looked up): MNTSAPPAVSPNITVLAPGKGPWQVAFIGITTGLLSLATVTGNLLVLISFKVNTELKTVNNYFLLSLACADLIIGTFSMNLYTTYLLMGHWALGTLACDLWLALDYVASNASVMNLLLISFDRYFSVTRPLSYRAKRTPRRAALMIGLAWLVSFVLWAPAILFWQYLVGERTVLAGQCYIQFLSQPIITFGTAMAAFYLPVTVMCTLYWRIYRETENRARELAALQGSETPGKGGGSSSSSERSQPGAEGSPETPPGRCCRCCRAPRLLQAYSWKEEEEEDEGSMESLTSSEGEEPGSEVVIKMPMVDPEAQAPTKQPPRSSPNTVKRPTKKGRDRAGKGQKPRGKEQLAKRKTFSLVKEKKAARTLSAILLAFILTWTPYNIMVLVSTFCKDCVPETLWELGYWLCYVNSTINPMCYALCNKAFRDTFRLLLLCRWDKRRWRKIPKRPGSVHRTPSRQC
# In short: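 CHRM1-CHO calcium-flux assay, antagonist mode. Cells were seeded 18 h, dye-loaded 1 h at 37 C and given compound for 5 min at RT, then acetylcholine was added at 50nM. FDSS fluorescence was read 3 min; 15 concentrations, three runs.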
# [13] = target: Muscarinic acetylcholine receptor M1 (Homo sapiens) (UniProt P11229); experiment: Cholinergic receptor muscarinic 1 (CHRM1) small molecule agonists, cell-based qHTS assay (AID 1963589); note: nearly all actives have a fitted effect of over 35% in size
# In short: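 Measures agonist-induced intracellular calcium rise. Stable human CHRM1 CHO line, 1 h dye load at 37 C, compounds from DMSO, kinetic fluorescence read.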
# [14] = cAMP Responsive Elements (CRE) small molecule agonists, cell-based qHTS assay (AID 1963590)
# In short: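 A CRE-responsive beta-lactamase reporter in HEK 293T cells was used. Treatment ran 3 h at 37 C; detection used LiveBLAzer B/G FRET substrate for 2 h at room temperature.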
# [15] = target: Beta-2 adrenergic receptor (Homo sapiens) (UniProt P07550); experiment: Adrenergic beta2 receptor (ADRB2) small molecule antagonists, cell-based qHTS assay (AID 1963592); note: nearly all actives have a fitted effect of over 50% in size; note: potency is the fitted concentration of half-maximal effect
# Chain of Beta-2 adrenergic receptor (Homo sapiens) (P07550 whole entry, looked up): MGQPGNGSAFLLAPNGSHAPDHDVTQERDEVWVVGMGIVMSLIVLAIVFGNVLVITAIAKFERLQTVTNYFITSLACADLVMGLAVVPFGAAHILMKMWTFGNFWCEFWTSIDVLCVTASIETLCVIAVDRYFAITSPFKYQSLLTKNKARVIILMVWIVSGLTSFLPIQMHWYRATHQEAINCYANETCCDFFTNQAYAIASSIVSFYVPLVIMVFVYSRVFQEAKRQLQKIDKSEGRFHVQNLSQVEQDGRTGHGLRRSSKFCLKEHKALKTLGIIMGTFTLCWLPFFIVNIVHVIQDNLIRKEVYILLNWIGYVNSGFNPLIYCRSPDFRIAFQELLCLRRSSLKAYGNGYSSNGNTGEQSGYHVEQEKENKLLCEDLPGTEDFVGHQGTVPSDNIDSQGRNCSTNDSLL
# In short: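 Cells (CHO, stable ADRB2 overexpression) incubated 18-20hr at 37C; compounds added from DMSO; agonist mix (1nM isoproterenol, 100uM IBMX, 25uM Ro-20-1724) added; 0.5hr RT; d2-cAMP and anti-cAMP-cryptate added; 1hr RT; 665/615 nm read.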
# [16] = target: D(2) dopamine receptor (Homo sapiens) (UniProt P14416); experiment: Dopamine D2 receptor (DRD2) small molecule agonists, cell-based qHTS assay (AID 1963594); note: nearly all actives have a fitted effect of over 35% in size
# Chain of D(2) dopamine receptor (Homo sapiens) (P14416 whole entry, looked up): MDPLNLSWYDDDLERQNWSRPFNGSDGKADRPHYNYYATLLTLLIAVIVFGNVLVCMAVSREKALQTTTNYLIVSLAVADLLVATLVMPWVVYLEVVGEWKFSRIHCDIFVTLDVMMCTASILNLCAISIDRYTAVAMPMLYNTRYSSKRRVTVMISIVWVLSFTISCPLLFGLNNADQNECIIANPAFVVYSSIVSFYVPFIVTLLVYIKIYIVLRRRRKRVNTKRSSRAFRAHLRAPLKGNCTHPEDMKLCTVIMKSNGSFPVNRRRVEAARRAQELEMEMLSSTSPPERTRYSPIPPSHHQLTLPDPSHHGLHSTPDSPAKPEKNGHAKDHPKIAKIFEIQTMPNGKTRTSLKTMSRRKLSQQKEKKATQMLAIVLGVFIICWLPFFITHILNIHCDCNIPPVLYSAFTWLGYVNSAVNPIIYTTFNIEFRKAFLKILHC
# In short: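 HEK293 cells stably expressing DRD2 were cultured 24 h at 37 C, then given Ro20-1724 (0.1 mM final) and compounds for 10 min at room temperature. NKH477 (200nM) was then added for 30 min. cAMP was read by HTRF.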
# [17] = target: D(2) dopamine receptor (Homo sapiens) (UniProt P14416); experiment: Dopamine D2 receptor (DRD2) small molecule antagonists, cell-based qHTS assay (AID 1963595; active = well fitted inhibition curve with a large enough effect in the signal ratio in the repeat runs, with a control signal flat; the % refers to the signal ratio)
# In short: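 Human DRD2 antagonist qHTS measuring cAMP by HTRF. The cells are exposed to compound for 10 min, then to NKH477 (200 nM) and quinpirole (12 nM) for 30 min at RT, with Ro20-1724 (0.1 mM) present throughout.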
# [18] = cAMP Responsive Elements (CRE) small molecule antagonists, cell-based qHTS assay (AID 1963591; active = well fitted inhibition curve with a large enough effect in the signal ratio in the repeat runs, not every such curve was filed as active; the % refers to the signal ratio)
# In short: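 HEK293T cells carrying a CRE-driven beta-lactamase reporter receive compound and NKH477 (0.25 uM final) for 3 h. Fluorescence from LiveBLAzer B/G FRET substrate is read after 2 h at room temperature.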
# [19] = target: Beta-2 adrenergic receptor (Homo sapiens) (UniProt P07550); experiment: Adrenergic beta2 receptor (ADRB2) small molecule agonists, cell-based qHTS assay (AID 1963593);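 note: CHO cells stably overexpressing human ADRB2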
# In short: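 CHO cells stably over-expressing ADRB2 were plated overnight at 37C, then dosed with compounds plus a stimulation mix containing 100uM IBMX and 25uM Ro-20-1724 for 0.5hr at room temperature. cAMP was measured by HTRF competition, 1hr.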
# [20] = p53 small molecule agonists, cell-based qHTS assay with human liver microsomes: qHTS cell viability counter screen (AID 1963579); note: nearly all actives have a fitted effect of over 45% in size
# In short: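 Luminescent CellTiter-Glo read-out, 30 min at room temperature, gauged cytotoxicity in p53RE-bla cells exposed 16 h at 37 C to DMSO-dissolved compounds with metabolic activation by human liver microsomes and NADPH, each 0.5 mg/mL final.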
SMILES,Potency [1],Potency [2],Potency [3],Potency [4],Potency [5],Potency [6],Potency [7],Potency [8],Potency [9],Potency [10],Potency [11],Potency [12],Potency [13],Potency [14],Potency [15],Potency [16],Potency [17],Potency [18],Potency [19],Potency [20]
OC(c1ccc(Cl)cc1)(c1cncnc1)c1ccccc1Cl (stereo not drawn),inactive,24.8 µM (active) and inactive,inactive,inactive,inactive,inactive,inactive,inactive,inactive,inactive,inactive,inactive,inactive,inactive,69.8 µM (active),inactive,inactive,,,
ClCCN1CCCC1,inactive,inactive,inactive,inactive,inactive,inactive,inactive,inactive,inactive,inactive,inactive,inactive,,inactive,inactive,inactive,inactive,inactive,inactive,
Oc1ccc(C(c2ccc(O)cc2)(C(F)(F)F)C(F)(F)F)cc1,38.4 µM (active) and 54.5 µM (active),inactive,inactive,inactive,inactive,inactive,,,,37.5 µM (active),,inactive,inactive,,,inactive,inactive,,,
COP(=S)(OC)Oc1ccc(SC)c(C)c1,inactive,inactive and 24.3 µM (active),inactive,inactive,inactive,,inactive,inactive,inactive,inactive,inactive,inactive,inactive,inactive,inactive,inactive,inactive,inactive,inactive,inactive
CCC[CH2][Sn]([Cl])([Cl])[CH2]CCC,1.23 µM (active) and 2.17 µM (active),492 nM (active) and 969 nM (active),inactive,inactive,inactive,inactive,18.5 µM (active) and 45.8 µM (active),3.28 µM (active) and 4.08 µM (active),,,inactive,inactive,inactive,,inactive,inactive,inactive,,inactive,
CNC(=O)Oc1cccc2c1OC(C)(C)O2,inactive,inactive,inactive,inactive,inactive,,inactive,inactive,inactive,inactive,inactive,inactive,inactive,inactive,inactive,inactive,inactive,inactive,inactive,inactive
C=CCCl,inactive,inactive,inactive,inactive,inactive,inactive,inactive,,inactive,inactive,inactive,,inactive,inactive,inactive,inactive,inactive,inactive,,
CC(C)NC(=O)N1CC(=O)N(c2cc(Cl)cc(Cl)c2)C1=O,inactive,inactive,inactive,inactive,inactive,inactive,inactive,inactive,inactive,inactive,inactive,inactive,inactive,,inactive,inactive,inactive,inactive,inactive,
O=C(O)C(F)(F)C(F)(F)C(F)(F)C(F)(F)C(F)(F)C(F)(F)C(F)(F)C(F)(F)C(F)(F)C(F)(F)F,inactive,inactive,inactive,inactive,inactive,,inactive,inactive,inactive,inactive,,inactive,inactive,inactive,inactive,inactive,inactive,inactive,,inactive
O=NN1CCCCCCC1,inactive,inactive,inactive,inactive,inactive,inactive,,inactive,,inactive,inactive,inactive,,inactive,inactive,inactive,inactive,inactive,inactive,
N#CC(Cl)Cl,inactive,59.5 µM (active),inactive,inactive,inactive,inactive,inactive,inactive,inactive,inactive,inactive,inactive,inactive,inactive,,inactive,inactive,,,
C#CCOC(C(=O)OCCN(C)C)(c1ccccc1)c1ccccc1,inactive,inactive,inactive,inactive,inactive,,inactive,inactive,inactive,inactive,inactive,,inactive,inactive,inactive,inactive,inactive,inactive,,inactive
CCOP(=O)(OCC)Oc1ccc([N+](=O)[O-])cc1,inactive,inactive,inactive,inactive,inactive,,inactive,inactive,inactive,inactive,inactive,inactive,inactive,inactive,inactive,inactive,inactive,,,inactive
CCC(=O)OC1(c2ccccc2)CCN(C)CC1,inactive,inactive,inactive,inactive,inactive,,,inactive,inactive,inactive,inactive,inactive,inactive,,inactive,inactive,inactive,inactive,inactive,inactive
